Hit rate of the full screen: of about 310,000 compounds, about 14,000 (4.5%) showed an effect of 50% or more. The effect is printed as a negative number. The entries come from a sample that favours strong results as a whole.
target: human ether-à-go-go-related gene (hERG) potassium channel (human, UniProt Q12809); assay: primary screen, population patch clamp on CHO cells stably expressing hERG; higher = less effect of the substance
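Note: peak tail current of the secondary pulse compared with the same well before compound.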

Sequence of human ether-à-go-go-related gene (hERG) potassium channel (Q12809 whole entry, looked up): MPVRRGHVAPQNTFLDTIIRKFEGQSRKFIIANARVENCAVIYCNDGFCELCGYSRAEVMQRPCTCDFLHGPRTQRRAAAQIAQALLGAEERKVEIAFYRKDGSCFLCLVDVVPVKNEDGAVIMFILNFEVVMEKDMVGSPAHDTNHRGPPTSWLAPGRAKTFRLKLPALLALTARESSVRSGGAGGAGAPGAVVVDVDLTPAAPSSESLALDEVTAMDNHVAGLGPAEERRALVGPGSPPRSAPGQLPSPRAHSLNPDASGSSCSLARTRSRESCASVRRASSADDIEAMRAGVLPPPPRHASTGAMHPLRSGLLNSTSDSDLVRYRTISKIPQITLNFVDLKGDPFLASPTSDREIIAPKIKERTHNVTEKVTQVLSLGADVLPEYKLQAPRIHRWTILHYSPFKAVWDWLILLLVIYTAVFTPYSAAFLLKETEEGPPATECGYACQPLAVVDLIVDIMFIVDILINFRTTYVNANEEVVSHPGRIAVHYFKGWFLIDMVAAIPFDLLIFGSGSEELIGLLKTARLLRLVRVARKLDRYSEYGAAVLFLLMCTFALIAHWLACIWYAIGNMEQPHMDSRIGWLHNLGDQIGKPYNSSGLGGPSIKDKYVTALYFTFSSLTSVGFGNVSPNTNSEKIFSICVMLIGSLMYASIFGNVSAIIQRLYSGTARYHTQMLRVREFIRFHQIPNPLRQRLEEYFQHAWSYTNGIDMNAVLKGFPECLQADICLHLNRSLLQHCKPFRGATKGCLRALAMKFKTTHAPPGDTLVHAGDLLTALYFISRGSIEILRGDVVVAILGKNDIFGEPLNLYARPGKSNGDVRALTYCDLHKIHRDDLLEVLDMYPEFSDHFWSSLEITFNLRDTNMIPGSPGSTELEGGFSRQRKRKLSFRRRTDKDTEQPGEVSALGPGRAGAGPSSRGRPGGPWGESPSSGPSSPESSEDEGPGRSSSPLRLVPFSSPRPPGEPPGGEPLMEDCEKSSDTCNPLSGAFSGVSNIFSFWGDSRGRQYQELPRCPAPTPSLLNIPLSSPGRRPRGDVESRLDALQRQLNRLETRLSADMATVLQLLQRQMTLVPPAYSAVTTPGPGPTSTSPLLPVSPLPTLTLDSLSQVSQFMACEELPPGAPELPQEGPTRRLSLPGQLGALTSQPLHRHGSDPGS

Row | Structure (SMILES) | hERG current change (%, negative = inhibition) at 10uM [%]
1 | CCOCCCNC(=O)C(c1ccc(OC)cc1)N(Cc1ccc2c(c1)OCO2)C(=O)c1cnccn1 (stereo not drawn) | 8.96
2 | O=C(Cc1cccs1)NCCn1ccc2ccccc21 | -6.95
3 | COc1ccc(-n2cnc3cc(C(=O)N4CCC5(CC4)OCCO5)ccc32)cc1 | -42.8
4 | COc1ccc(/C=N/NC(=O)c2c(C)nc3ccc(Br)cn23)cc1OC | -0.597
5 | Fc1ccc(C(c2nnnn2Cc2cccs2)N2CCN(C3CCCCC3)CC2)cc1 (stereo not drawn) | -60.3
6 | C=CCN(c1ccccc1)S(=O)(=O)c1cc(C(=O)NC2=NCCS2)ccc1Cl | 63.3
7 | Cc1ccc(S(=O)(=O)Nc2cccc(C(=O)NCCN3CCOCC3)c2)cc1F | -1.9
8 | CCOc1ccc(C(=O)N2CCN(CCc3ccccc3)CC2)cc1OCC | -78.8
9 | O=C(NCCN1CCN(c2ccccc2Cl)CC1)Nc1ccccc1 | -34.1
10 | O=Cc1ccc2oc3nc4n(c(=O)c3c(=O)c2c1)CCCS4 | -35.7
11 | CN(c1ccc(OCC(=O)OCC(=O)Nc2ccccc2)cc1)S(=O)(=O)c1ccc(F)cc1 | -11.9
12 | COc1ccc(C(CNC(=O)c2cccc(S(=O)(=O)Nc3ccc(C)cc3)c2)N2CCCCC2)cc1 (stereo not drawn) | -30.7
13 | CCOC(=O)N1CCC(N2Cc3cccc(C(=O)Nc4ccc(OCC)cc4)c3C2=O)CC1 | 9.07
14 | COc1ccc(C)cc1NCc1cccc(OC)c1OC | 1.13
15 | O=C(N1CCN(c2ccccc2)CC1)C1(S(=O)(=O)c2ccc(Cl)cc2)CC1 | -42.1
16 | Cl.Nn1cnnc1N/N=C/c1ccc(Cl)c([N+](=O)[O-])c1 | -26.6
17 | CC(C)(C)C1CCC(=NNC(=O)CN(c2ccccc2)S(=O)(=O)c2ccccc2[N+](=O)[O-])CC1 (stereo not drawn) | 6.69
18 | Cc1cc(C)nc(/N=C(\N)Nc2ccc(C(C)C)cc2)n1 | -67.5

Row | Structure (SMILES) | hERG current change (%, negative = inhibition) at 10uM [%]
19 | CCOc1ccc(S(=O)(=O)Nc2cccc(C(=O)NCC3(N4CCCCC4)CCCCC3)c2)cc1 | -71.6
20 | O=C(O)CCc1nn2c3ccccc3nc2n(Cc2ccccc2)c1=O | 36.2
21 | C/C=C(\C)CN1CCN(c2cc(C)ccc2C)CC1 | 6.08
22 | CCOc1ccc(/C=N/NC(=S)NC2CC3CC2C2C=CCC32)cc1 (stereo not drawn) | 6.33
23 | CC(OC(=O)/C=C/c1ccc2ccccc2n1)C(=O)Nc1ccc(S(N)(=O)=O)cc1 (stereo not drawn) | 19.1
24 | Oc1ccccc1N1CCN(CC(O)COCc2ccccc2Cl)CC1 (stereo not drawn) | -42
25 | FC(F)Oc1ccccc1/C=N/Nc1nc2ccccc2o1 | 33.5
26 | CCn1nc(C)c(CN2CCCC(CO)(Cc3cccc(Cl)c3)C2)c1C (stereo not drawn) | -40.8
27 | COc1ccccc1N1CCN(Cc2c[nH]c3ccccc23)CC1 | -55.8
28 | O=C(NCC1CCCN(Cc2ccc3nonc3c2)C1)c1ccc(F)cc1 (stereo not drawn) | -60.8
29 | Cc1cc(C)cc(OCC(=O)Nc2ccncc2)c1 | -18.9
30 | Cc1ccc(SCC(=O)NC2CC2)cc1 | 13.3
31 | Cc1ccc(-n2c(SCC(=O)NCc3ccco3)nnc2-c2cccnc2)c(C)c1 | -34.4
32 | O=C(CN1CCSCC1)N/N=C/c1ccc(F)cc1F | -6.43
33 | COCCCC1CCN(Cc2cn[nH]c2-c2cc(OC)c(OC)c(OC)c2)CC1 | -61.8
34 | COc1ccccc1C1C(C#N)=C(N)Oc2c1c(-c1ccccc1)nn2-c1ccccc1 (stereo not drawn) | 0.699
35 | Cl.c1ccc(CNc2c3c(nc4ccccc24)CCC3)cc1 | -75.3
36 | COCCCN1C2=C(C(=O)CC(C)(C)C2)C(c2ccc(O)c(OC)c2)C2=C1CC(C)(C)CC2=O | 11.2
